Experimental data as given in PubChem BioAssay (NCI).
Compounds without any hit were thinned out: in the full panel of roughly 83,000, 20% have a hit.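 Step 1: grow cells in 96-well plates. Step 2: add test compound at a single concentration. Step 3: incubate 48 h. Step 4: record percent growth.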 The source made the active and inactive calls. The calls were made as follows: active = growth percent below 10; inactive = the rest.

Experiments:
Assay in all cases: NCI-60 one-dose screen, 48 h (100 = growth as untreated, 0 = no growth, -100 = all killed)
Settings in all cases: 10 µM
[1] = system: BT-549 breast
[2] = system: MDA-MB-435 melanoma
[3] = system: SW-620 colon
[4] = system: MCF7 breast
[5] = system: HCT-116 colon
[6] = system: HCC-2998 colon
[7] = system: KM12 colon

Measured: growth

COc1ccc2c(c1)O/C(=C\c1ccc([N+](=O)[O-])s1)C2=O
active: [1] 7.31% | [3] -56.3% | [5] -23.4% | [7] 5.98%
inactive: [2] 51.7% | [4] 21.4% | [6] 11.9%

Cc1nc2ccc(CN(C)c3ccc(C(=O)N[C@@H](CCC(=O)O)C(=O)O)s3)cc2c(=O)[nH]1
inactive: [1] 57.4% | [2] 61.6% | [3] 71.4% | [4] 23.3% | [5] 40% | [6] 28.5% | [7] 73.4%

Nc1c(C(=O)Nc2cccc3ccccc23)sc2nc3c(cc12)C(=O)CCC3
inactive: [1] 57% | [3] 21.3% | [4] 13.6% | [5] 17.5% | [6] 11.9% | [7] 25.9%
active: [2] -37.3%

CN(C)N=Nc1nn(C(=O)Nc2ccc(Cc3ccccc3)cc2)c2ccccc12
inactive: [1] 75% | [2] 48.5% | [3] 34.4% | [4] 21.1% | [5] 62.1% | [6] 10.1% | [7] 12.9%

Clc1ccc(Nc2ccnc(NCCNc3ccnc4cc(Cl)ccc34)n2)cc1
active: [2] -90% | [3] -10.5% | [4] -74.6% | [5] -71.3% | [6] -89%
inactive: [1] 40.8% | [7] 33.7%

COc1ccc(CN2CCC(N3CCCC3=O)c3cc(Cl)ccc32)cc1 (stereo not given)
inactive: [1] 67.6% | [2] 119% | [3] 102% | [4] 100% | [5] 96.8% | [6] 105% | [7] 103%

O=c1[nH]c(-c2ccc(Cl)cc2)nc2sc3c(c12)CCCC3
inactive: [1] 92.3% | [2] 93.2% | [3] 58.8% | [4] 36% | [5] 60.9% | [6] 109% | [7] 97.6%

CN1CCC(CNc2cc(C3(C(=O)Nc4cc(C(=O)Nc5ccc(Cl)c(C(F)(F)F)c5)ccc4F)CC3)ncn2)CC1
inactive: [1] 52.5% | [6] 22.8% | [7] 36.1%
active: [2] -53.1% | [3] -9.83% | [4] -43% | [5] 8.41%

O=C(Nc1nc2ccc(F)cc2s1)c1cc(-c2ccc(F)cc2)n2nc(-c3ccccc3)cc2n1
inactive: [1] 88% | [2] 62.7% | [3] 62.4% | [4] 80.6% | [5] 79.1% | [6] 99.8% | [7] 65.9%

CCCCCCCCCCCCCC[n+]1ccc(C(N)=O)cc1
inactive: [4] 22.8%
active: [1] -50.9% | [2] 8.53% | [3] 7.11% | [5] 6.07% | [6] 6.43% | [7] -87.2%

Cc1cccc2c1O/C(=C\c1ccc([N+](=O)[O-])o1)C2=O
active: [1] -68.5% | [2] -53.2% | [3] -68% | [4] -39.7% | [5] -53.2% | [6] -67.4% | [7] -34.2%

COc1ccc(Cn2c(C(N)=O)cc3c2-c2nc(N)ncc2CCC3)cc1
inactive: [1] 109% | [2] 97.2% | [3] 91.3% | [4] 92.7% | [5] 101% | [6] 104% | [7] 97.5%

Cc1nc2ccccc2c(N)c1-c1cc(C)c2c(C)nc3ccccc3c2n1
inactive: [1] 58.2% | [2] 69.4% | [4] 31.2%
active: [3] -65.7% | [5] -82.1% | [6] -35% | [7] -83.2%

COc1cc(/C=N/NC(=O)c2ccccc2Nc2ccnc(C(F)(F)F)c2)ccc1O
inactive: [1] 116% | [2] 106% | [3] 104% | [4] 86.8% | [5] 102% | [6] 123% | [7] 114%

Nc1nc(Nc2ccccc2)n[nH]1
inactive: [1] 88.8% | [2] 99.2% | [3] 107% | [4] 95.8% | [5] 97.7% | [6] 98.1% | [7] 107%

COc1cc(-c2cc(C(=O)N3CCN(C(=O)c4ccccc4NCc4cccs4)CC3)nc3cc(-c4ccccc4)nn23)cc(OC)c1OC
active: [2] 6.28%
inactive: [1] 83.8% | [3] 51% | [4] 23.6% | [5] 55.9% | [6] 101% | [7] 27.5%

CN(C)c1ccc(/C=C/C=N/NC(=O)c2cc(O)c(O)c(O)c2)cc1
inactive: [1] 89.7% | [2] 96.7% | [3] 43.4% | [4] 87.8% | [5] 52.7% | [6] 109% | [7] 104%

c1ccc([C@H]2CN3CCSC3=N2)cc1
inactive: [1] 102% | [2] 101% | [3] 98.6% | [4] 94.4% | [5] 110% | [6] 119% | [7] 109%

CN(C)c1ccc(-c2cc(-c3cccc(NS(C)(=O)=O)c3)nc(N)c2C#N)cc1
inactive: [1] 30.8% | [3] 24.3% | [4] 16.1%
active: [2] -25.9% | [5] 5.65% | [6] -41.9% | [7] -14.3%

O=C(O)CN1C(=O)c2cccc3cccc(c23)C1=O
inactive: [1] 104% | [2] 104% | [3] 106% | [4] 87.4% | [5] 102% | [6] 103% | [7] 107%

O=C(Nc1ccc(Cl)c([N+](=O)[O-])c1)Nc1nc2ccccc2s1
inactive: [1] 88.3% | [2] 89.4% | [3] 99.4% | [4] 79% | [5] 66.3% | [6] 86.3% | [7] 106%

COc1ccc2c(c1)nc(N)c1c3cccnc3cn21
inactive: [1] 44.3% | [3] 20.5% | [4] 20.4% | [5] 10.8% | [6] 20.2% | [7] 17.1%
active: [2] -14.3%

COc1ccc([N+](=O)[O-])c(C(=O)O)c1
inactive: [1] 102% | [2] 97.9% | [3] 101% | [4] 93.8% | [5] 103% | [6] 106% | [7] 100%

CCN(CC)CCC(=O)Nc1cccc2c1C(=O)c1c(c(O)c3ccccc3c1O)C2=O
inactive: [1] 68.8% | [2] 91.6% | [3] 43.8% | [4] 30.3% | [5] 44.9% | [6] 80.9% | [7] 56.9%

CCOC(=O)C1(CC(C)C)CCOC1=O (stereo not given)
inactive: [1] 105% | [2] 104% | [3] 98.3% | [4] 93.5% | [5] 107% | [6] 106% | [7] 99.3%

CCN1CCCC1CNC(=O)c1ncc(-c2ccc(C(F)(F)F)cc2)c(NC2CCCCCC2)n1 (stereo not given)
inactive: [1] 99.2% | [2] 72.6% | [3] 96.2% | [4] 43.6% | [5] 54.9% | [6] 72.4% | [7] 75.3%

COc1ccc2c(c1)-c1c(c3cc(OC)ccc3n(CCN(C)C)c1=O)C2=O
active: [3] -8.7% | [4] -0.273% | [5] -21.2% | [7] 8.92%
inactive: [1] 64.2% | [2] 21.8% | [6] 34.9%

CCCCN(CCCC)c1cc(C(=O)CCCCCN)c2ccccc2n1
active: [2] -52.1% | [5] -95.6% | [6] -31.4% | [7] -93.3%
inactive: [1] 68.2% | [3] 39.8% | [4] 40%

Nc1nc(-c2ccccc2Cl)cc(-c2ccc(Cl)cc2Cl)n1
active: [2] 0.0733%
inactive: [1] 75.3% | [3] 39% | [4] 45.7% | [5] 33% | [6] 83.6% | [7] 53.8%

CCOC(=O)c1ccc(NC(=O)Nc2ncc(Cl)cc2Cl)cc1
inactive: [1] 106% | [2] 90.8% | [3] 102% | [4] 97.8% | [5] 83.9% | [6] 96.2% | [7] 102%

CCCCCC(=O)c1ccc(OCCCN2CCN(C(=O)OCC)CC2)cc1
inactive: [1] 91.4% | [2] 98.8% | [3] 93.2% | [4] 93% | [5] 75.6% | [6] 96.9% | [7] 94.4%

O=C(Nc1nc(-c2ccccc2Cl)cs1)c1cc(-c2ccc(Cl)cc2)nc2ccc(Cl)cc12
active: [1] -9.33% | [2] -46.9% | [5] 6.81%
inactive: [3] 26.7% | [4] 11.2% | [6] 90.7% | [7] 12.4%

O=C(Nc1nc2ccccc2s1)Nc1ccc([N+](=O)[O-])cc1Cl
active: [7] -32.4%
inactive: [1] 16.2% | [2] 40.4% | [3] 95.6% | [4] 74.3% | [5] 18.7% | [6] 76.1%

c1ccc(CSc2nnc3c4c5c(sc4nc(-c4cccnc4)n23)CCCCCC5)cc1
inactive: [1] 41.1% | [2] 19.1% | [3] 55.3% | [4] 37.6% | [5] 29.3% | [6] 46.5% | [7] 34.4%

CCCCCCCCCCCCCCCCCCOCC(COCCOCC[N+]1(CCCCCC(=O)[O-])CCCC1)Oc1ncccn1 (stereo not given)
inactive: [1] 33.8% | [2] 51.7% | [3] 42.9% | [4] 25.7% | [5] 20.4% | [6] 24.7% | [7] 15.2%

O=C(O)C(SC(C(=O)O)c1ccccc1)c1ccccc1 (stereo not given)
inactive: [1] 101% | [2] 116% | [3] 107% | [4] 96.3% | [5] 106% | [6] 103% | [7] 113%

COc1cc(-c2nnc(-c3c(-c4ccc(F)cc4)nc4ccccn34)o2)cc(OC)c1OC
inactive: [1] 66.1% | [2] 93.5% | [3] 90% | [4] 73.3% | [5] 34.1% | [6] 105% | [7] 81.7%

Nc1cc2c(cc1Cl)-c1ccc([N+](=O)[O-])cc1/C2=N\O
inactive: [1] 89% | [2] 51.3% | [3] 38.6% | [4] 79.2% | [5] 43.2% | [6] 97.3% | [7] 65%

c1ccc(CP(Cc2ccccc2)c2ccccc2)cc1
inactive: [1] 96.2% | [2] 75.5% | [3] 105% | [4] 96.7% | [5] 100% | [6] 101% | [7] 103%

CCN(CC)CCCC(C)Nc1ccc2ccc(Cl)cc2n1 (stereo not given)
inactive: [1] 96.2% | [2] 109% | [3] 97.9% | [4] 99.6% | [5] 92.2% | [6] 92.8% | [7] 104%

CC(=O)n1c(-c2ccc(Cl)c(Cl)c2)cn(-c2ccc(Cl)cc2)c1=O
inactive: [2] 32% | [3] 38.7% | [4] 21.9% | [5] 17.8% | [6] 21.6% | [7] 49.8%
active: [1] 0.373%

c1ccc(CO[C@H]2CO[C@H]3[C@@H]2OC[C@H]3OCc2ccccc2)cc1
inactive: [1] 104% | [2] 115% | [3] 107% | [4] 101% | [5] 105% | [6] 98% | [7] 103%

Cc1ccc(-c2n[nH]c(=O)c3noc(-c4ccc(C)cc4)c23)cc1
active: [2] -13.3%
inactive: [1] 38.3% | [3] 28% | [4] 20.2% | [5] 32.2% | [6] 70.3% | [7] 35.9%

COc1ccc(NC(=O)CSc2nc3ccccc3c(=O)n2CCc2ccccc2)cc1
inactive: [1] 91.8% | [2] 90.5% | [3] 89.1% | [4] 89.9% | [5] 87.6% | [6] 106% | [7] 84.4%

CCCC(F)C(=O)O (stereo not given)
inactive: [1] 111% | [2] 95.8% | [3] 105% | [4] 97.8% | [5] 102% | [6] 111% | [7] 106%

CCCCN(CCCC)CCCCCCCCC(O)c1cc2ccccc2c2ccccc12 (stereo not given)
inactive: [1] 67.5% | [2] 67.3% | [3] 66.6% | [4] 28.7% | [5] 22.7% | [6] 61.5% | [7] 40.9%

O=C(Nc1cccc(-n2cc(-c3ccncc3)c(-c3ccc(O)c(Cl)c3)n2)c1)c1cc(C(F)(F)F)cc(C(F)(F)F)c1
inactive: [1] 79.7% | [2] 52% | [3] 67.7% | [4] 27.3% | [5] 44.1% | [6] 33.3% | [7] 27.1%

CC1CN(Cc2ccccc2)C(=O)NC1=O (stereo not given)
inactive: [1] 103% | [2] 110% | [3] 110% | [4] 94.8% | [5] 106% | [6] 110% | [7] 113%

COc1cc(CNCCCCCCN2C(=O)c3cccc4cccc(c34)C2=O)ccc1O
active: [6] -21.3%
inactive: [1] 83.2% | [2] 58.1% | [3] 57.9% | [4] 11.4% | [5] 31.4% | [7] 72.3%

Cn1c([N+](=O)[O-])cnc1/C=C1\Oc2ccc(Cl)cc2C1=O
active: [1] -35.7% | [2] -62.7% | [3] -61.6% | [4] 1.32% | [5] -46.6% | [6] -58.6% | [7] -37%
